High-throughput results deposited in PubChem by National Center for Advancing Translational Sciences (NCATS).
TDP1 cell CPT = DT40-hTDP1 cell growth loss with CPT; Potency, µM (titrated, usually from 46.2 µM), for the others: at the highest dose activity change, negative = growth inhibition, actives largely listed as inhibitors; hit rate 12% among 420,000; AID 686979; chicken DT40 Tdp1-/-;hTDP1 cells + 20 nM CPT, ATP luminescence, 48 h; further: potency means the concentration at half of the fitted maximal effect; on the % scale 0 is the no-effect control and ±100 the full control effect; nearly all actives have a fitted effect of over 55% in size
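Chicken DT40 Tdp1-/- cells complemented with human TDP1, 400 cells/well, exposed to compounds plus 20 nM camptothecin for at least 48 h at 37 C; viability read as ATP content by CellTiter-Glo luminescence.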
DRD3 antagonist = D3 dopamine receptor (human) antagonism; P35462; AID 652054; D3R cells, DiscoveRx beta-arrestin luminescence, antagonist mode; active compounds read low; max response, negative = inhibition, %; hit rate 2.5% among 360,000; in the data active means max response below about -50%; inconclusive means no clear call, values can overlap the other calls; further: on the % scale 0 is the no-effect control and ±100 the full control effect
Target sequence (P35462 whole entry, looked up): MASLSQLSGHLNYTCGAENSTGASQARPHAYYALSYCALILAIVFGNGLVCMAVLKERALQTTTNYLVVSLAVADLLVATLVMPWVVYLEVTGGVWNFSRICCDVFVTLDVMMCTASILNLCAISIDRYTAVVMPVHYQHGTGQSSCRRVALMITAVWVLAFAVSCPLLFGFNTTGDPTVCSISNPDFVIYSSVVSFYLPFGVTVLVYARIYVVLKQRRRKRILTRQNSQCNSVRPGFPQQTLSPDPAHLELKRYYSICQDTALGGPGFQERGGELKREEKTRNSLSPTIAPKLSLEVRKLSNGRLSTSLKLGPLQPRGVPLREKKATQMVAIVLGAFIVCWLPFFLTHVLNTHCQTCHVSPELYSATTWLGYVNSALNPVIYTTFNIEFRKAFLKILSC
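Cells expressing the human receptor were seeded at 1500 cells/well, incubated overnight at 37 degrees C in 5% CO2, then exposed to library compounds with dopamine controls for 90 minutes at 37 degrees C before luminescent detection.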
IL-1B inflam inh = inflammasome signaling inhibition, IL-1 beta readout; THP-1 LPS/ATP IL-1B secretion, AlphaLISA, 16 h; active compounds read low; activity change, % at 57.5 µM; hit rate 4.7% among 360,000; in the data active means activity change below about -50%; inconclusive means mostly about -30% to -49%; further: on the % scale 0 is the no-effect control and ±100 the full control effect
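Secreted IL-1B measured by AlphaLISA bead assay after 16 h compound exposure of THP-1 cells; compounds (final up to 57.5 uM) added 1 h before LPS (250 ng/mL) and ATP (1.25 mM) stimulation; lower signal means less secretion.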
DRD3 agonist = activates the human D3 dopamine receptor. P35462. hit rate 0.58% among 410,000. max activation, %. D3R DiscoveRx beta-arrestin cells, luminescence, 90 min. AID 652048; in the data active means max activation above about 30%; further: 0% is about no effect
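Agonist mode: compounds and dopamine controls were applied to plated cells for 90 min at 37 degrees C after an overnight attachment at 1500 cells/well. Luminescent read-out followed 30 - 60 minutes at room temperature with DiscoveRx detection reagent.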
DT40 TDP1 no CPT = qHTS for Inhibitors of human tyrosyl-DNA phosphodiesterase 1 (TDP1): qHTS in cells in absence of CPT; DT40 Tdp1-/- hTDP1 cells, no CPT, ATP luminescence, 48 h; Potency, µM (titrated, usually from 46.2 µM), without a hit: top-dose activity change, negative = growth inhibition, actives largely listed as inhibitors; hit rate 15% among 420,000; further: potency means the concentration at half of the fitted maximal effect; on the % scale 0 is the no-effect control and ±100 the full control effect; nearly all actives have a fitted effect of over 55% in size
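Seeded 400 DT40-hTDP1 cells/well (vehicle DMSO, no 20 nM CPT); pinned compounds; ≥48 hr at 37 °C; CellTiter-Glo luminescence as viability measure.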
ClpP mod = qHTS Assay for Activators of ClpP | ATP-dependent Clp protease proteolytic subunit (Bacillus subtilis (strain 168)), P80244 | purified B. subtilis ClpP, FRET peptide cleavage, 20 min | Potency, µM (doses to about 57.5 µM), for inactives: top-dose activity change, negative = active | hit rate 1.9% among 340,000; active means well fitted falling curve with a large enough effect; inconclusive means small, poorly fitted or top-dose-only effect; inactive means no such curve, though single readings can be large or run the other way; further: potency means the concentration at half of the fitted maximal effect; the source files actives as falling curves though it sought activators and does not explain the sign; nearly all actives have a fitted effect of over 65% in size
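Buffer: 100 mM Tris/HCl pH8, 100 mM KCl, 0.05% low protease BSA, 2.5% glycerol, 0.01% Tween-20. ClpP 10 microg/mL final; 20 min RT; delta FRET normalized to ADEP and DMSO controls.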
An asterisk follows results filed as active; [ ] = another dose, or the depositor's remark. In the library only some 21% were active in any assay of this set; here they are far more common. Unless noted, the call rests on the fitted dose curve; in most records, active means well fitted inhibition curve with a large enough effect; inconclusive means small, poorly fitted or top-dose-only effect; inactive means flat fitted curve, though single readings scatter.

Cc1ccc(C(=O)Nc2ccccc2Oc2ccccc2)o1 was read as TDP1 cell CPT -23%, DRD3 antagonist 1, IL-1B inflam inh 19, DRD3 agonist 1, DT40 TDP1 no CPT 14% and ClpP mod 0%.
`Cc1cc(/C=N/n2cnnc2)c(C)n1-c1ccc2c(c1)OCO2` gave TDP1 cell CPT inconclusive, DRD3 antagonist 13, IL-1B inflam inh -1, DRD3 agonist -7, DT40 TDP1 no CPT -23% and ClpP mod -1%.
`COc1cccc2sc(NNC(=O)C3=COCCO3)nc12` gave TDP1 cell CPT -6%, DRD3 antagonist -11, IL-1B inflam inh -9, DRD3 agonist 0, DT40 TDP1 no CPT -7% and ClpP mod 35µM*.
Screening CCOc1ccc(-c2nc(N)ncc2Oc2cccc(OC)c2)c(O)c1 returned TDP1 cell CPT inconclusive, DRD3 antagonist 21, IL-1B inflam inh inconclusive, DRD3 agonist 1, DT40 TDP1 no CPT 18µM* and ClpP mod 0%.
Screening Cc1ccc(C2(C)NC(=O)N(CC(=O)N3CCN(S(=O)(=O)c4cccs4)CC3)C2=O)cc1 (centres undefined) returned TDP1 cell CPT -16%, DRD3 antagonist -53*, IL-1B inflam inh 14, DRD3 agonist 1, DT40 TDP1 no CPT -26% and ClpP mod -5%.
Cc1ccccc1-c1nnc(SCC(=O)NC2CCS(=O)(=O)C2)n1C (centres undefined) was read as TDP1 cell CPT 7%, DRD3 antagonist 3, IL-1B inflam inh -14, DRD3 agonist 0, DT40 TDP1 no CPT -3% and ClpP mod -2%.
`CCOC(=O)Cn1c(-c2ccc(Cl)nc2)nc2ccccc21` gave TDP1 cell CPT inconclusive, DRD3 antagonist -13, IL-1B inflam inh 0, DRD3 agonist 27, DT40 TDP1 no CPT -4% and ClpP mod 10µM*.
Screening COc1ccc2oc(=O)c(C(=O)Nc3ccccc3O)cc2c1 returned TDP1 cell CPT 2%, DRD3 antagonist -14, IL-1B inflam inh -9, DRD3 agonist 2, DT40 TDP1 no CPT inconclusive and ClpP mod -1%.
Screening O=C(c1cccc(F)c1)N1CCC2(CC1)CN(c1ccc(-c3ccccc3)cc1)C2 returned TDP1 cell CPT inconclusive and DT40 TDP1 no CPT 15µM*.
`O=C(Nc1ccc(F)c(Cl)c1)c1ccc2c(=O)n3c(nc2c1)CCCCC3` gave TDP1 cell CPT 16µM*, DRD3 antagonist 5, IL-1B inflam inh -10, DRD3 agonist 8, DT40 TDP1 no CPT 21µM* and ClpP mod 2%.
For O=C(N/N=C/c1ccc[nH]1)c1ccc(COc2cccc3cccnc23)cc1 the results were TDP1 cell CPT -16%, DRD3 antagonist 6, IL-1B inflam inh -89*, DRD3 agonist 0 and DT40 TDP1 no CPT -47%.
Screening CCCCCCCCCc1conc1C(=O)/C=C/c1oc2c(c1C)CCC(C)C2 (centres undefined) returned TDP1 cell CPT 21µM*, DRD3 antagonist -15, IL-1B inflam inh -13, DRD3 agonist -2, DT40 TDP1 no CPT 15µM* and ClpP mod 1%.
`O=C1c2ccccc2NC(c2cccc(F)c2)N1Cc1ccccc1` (centres undefined) gave TDP1 cell CPT -22%, DRD3 antagonist 7, IL-1B inflam inh inconclusive, DRD3 agonist 8, DT40 TDP1 no CPT -16% and ClpP mod 4%.
For CCCCN(CC)CCCNC(=O)CCN1N=C(c2ccc(OC)cc2)CCC1=O the results were TDP1 cell CPT -1%, DRD3 agonist 2, DT40 TDP1 no CPT -12% and ClpP mod -4%.
For C(=C\c1c[nH]c2ccccc12)/c1cc[n+](C2CCCCC2)cc1 the results were TDP1 cell CPT -12%, DT40 TDP1 no CPT inconclusive and ClpP mod 0%.
Screening COCCn1c(=O)[nH]c2cc(C(=O)Nc3ccc(OC)cc3)ccc2c1=O returned TDP1 cell CPT -20%, DRD3 agonist -8, DT40 TDP1 no CPT -16% and ClpP mod -9%.
For CO/N=C(\C(=O)N[C@@H]1C(=O)N2C(C(=O)[O-])=C(C[n+]3cccc4c3CCC4)CS[C@H]12)c1csc(N)n1 the results were TDP1 cell CPT inconclusive, DRD3 agonist -14 and DT40 TDP1 no CPT -30%.
